The compounds below were run on HL-1 (assay: protection of cardiomyocytes from stress damage, SAR follow-up, cell-based, panel, H9c2 and HL-1, ATP luminescence, set 2 (AID 651871;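 note: cells exposed to stressor for 2 h before ATP readout; reference of the scale not given here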)). Conditions: H9c2/HL-1 cardiomyocytes, 2-deoxyglucose stress, with 2-deoxyglucose, run 13, at 79 µM (top of the series).
Compound `COc1ccc2c(c1OC)C(=O)N1c3ccccc3C(=O)N(Cc3cccc(Cl)c3Cl)C21` (stereo not drawn) has an activity (protection/inhibition) of -9.86%. `CCOC(=O)c1cccc(NC(=O)CNC(=O)c2cc(-c3cc(OC)c(OC)c(OC)c3)nc3ccccc23)c1` was tested, and the activity (protection/inhibition) was 66.6%. With `COc1ccc2nc(-c3cc(OC)c(OC)c(OC)c3)cc(C(=O)NCC(=O)Nc3ccc(C(C)=O)cc3)c2c1` the activity (protection/inhibition) was 55.5%.

— PubChem BioAssay AID651871 (Sanford-Burnham Center for Chemical Genomics, 2012)
